Source: PubChem (National Center for Advancing Translational Sciences (NCATS))
Resorufin fluor: qHTS Assay for Spectroscopic Profiling in Resorufin Spectral Region; Compound fluorescence, resorufin region 547/598 nm, buffer; stronger effect = higher value; max dye-equivalent concentration, M; hit rate 0.04% among 59,000
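Intrinsic fluorescence profiled in the resorufin window (ex 547 nm, em 598 nm) after 15 min at room temperature in pH 8.0 Tris buffer (100 mM); responses normalized against a six-point resorufin standard series as dye-equivalent concentration.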
A488 fluor: qHTS Assay for Spectroscopic Profiling in A488 Spectral Region; compound autofluorescence, A488 spectral region, dye equivalency; Compound Type: qHTS ECL - MLSMR; max dye equivalency, M; hit rate 0.1% among 59,000; AID 591, 2007
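Readout is A488 dye-equivalent concentration, calibrated by a per-plate six-point Alexa 488 series. Compounds in 100 mM Tris buffer pH 8.0 were incubated 15 min at room temperature. Plates were imaged using 480 nm excitation/540 nm emission filters.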
A647 autofl: qHTS Assay for Spectroscopic Profiling in A647 Spectral Region; Compound fluorescence, A647 channel (570/671 nm), Tris buffer; max dye-equivalent concentration, M; 59,000 tested, under 10 active; AID 592, 2007
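Compounds pinned into 100 mM Tris pH 8.0, 15 min at room temperature, then read with 570 nm excitation/671 nm emission filters. Fluorescence normalized to an on-plate six-point Alexa 647 standard curve, giving dye-equivalent concentration per compound concentration.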
TexasRed autofl: qHTS Assay for Spectroscopic Profiling in Texas Red Spectral Region; hit rate 0.06% among 59,000; Compound fluorescence, Texas Red channel, 547/618 nm; stronger effect = higher value; max dye-equivalent concentration, M; AID 587, 2007; in the data active = max dye-equivalent concentration above about 10 nM; inconclusive = between about 1.1 nM and that limit
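Dye-equivalent concentrations come from scaling compound signal (ex 547, em 618 nm) to six Texas Red standard concentrations run on every plate, after 15 min room-temperature incubation in pH 8.0 Tris (100 mM).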
Fluorescein autfl: qHTS Assay for Spectroscopic Profiling in Fluorescein Spectral Region; hit rate 0.91% among 59,000; Compound autofluorescence, 480/540 nm, fluorescein-equivalent; stronger effect = higher value; max fluorescein-equivalent concentration, M; in the data active = max fluorescein-equivalent concentration above about 10 nM; inconclusive = between about 1.1 nM and that limit
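Library compounds, added at multiple concentrations to pH 8.0 Tris buffer (100 mM), incubate 15 min at room temperature before CCD imaging at 480 nm excitation and 540 nm emission.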
Rhodamine autofl: qHTS Assay for Spectroscopic Profiling in Rhodamine Spectral Region | Rhodamine-region fluorescence, 547/598 nm, Tris buffer; stronger effect = higher value | max dye-equivalent concentration, M | hit rate 0.05% among 59,000; in the data active = max dye-equivalent concentration above about 11 nM; inconclusive = between about 1.1 nM and that limit
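Steps: pin-transfer compounds into pH 8.0 Tris (100 mM), hold 15 min at room temperature, image with a 547/598 nm filter pair, and convert intensities to rhodamine-equivalent concentration using a six-point on-plate rhodamine series.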
Of the large screens only hits and unclear results are named; the others gave an inactive call; ! = a repeat was not active. Only some compounds are listed: those with a hit (about 0.9% of all), similar ones and a draw of the others. Unless noted, the rule behind the calls is not given here.

CC1CCN(c2nc3ccccc3nc2C(C#N)C(=O)NC2CCCCC2)CC1 (centres undefined)	Fluorescein autfl 1.4e-08M
CC(=O)[C@@H]1[C@@H]2C(=O)N(c3ccc(F)c(Cl)c3)C(=O)[C@@H]2C2c3ccccc3C=CN21 (some centres undefined)	Resorufin fluor inconclusive, A488 fluor inconclusive, TexasRed autofl inconclusive, Fluorescein autfl 3.31e-08M, Rhodamine autofl inconclusive
Cc1cc(=O)[nH]c(SCCOc2ccc3c(c2)CCC3)n1	none
c1ccc2cc(-c3cc(-c4cc(-c5ccc6ccccc6c5)on4)no3)ccc2c1	none
CNC(=O)c1cc2ccc(OC)cc2oc1=O	Fluorescein autfl 1.7e-08M
Cc1c(C2Nc3ccccc3NC3=C2C(=O)CC(C)(C)C3)cnn1C (centres undefined)	Fluorescein autfl 1.11e-08M!
COc1ccccc1C1C=C(c2ccc(Cl)cc2)Nc2nc(NS(C)(=O)=O)nn21 (centres undefined)	TexasRed autofl inconclusive, Fluorescein autfl 1.5e-08M
COc1ccc(C(=O)N2CCC3(CCN(Cc4ccccc4OC)CC3)CC2)cc1	none
N.N.N.N.N.N.N.N.N.N.N.N.N.N.O.O.[Ru].[Ru].[Ru]	TexasRed autofl inconclusive
CN1CCC(OC(=O)COc2ccc(C(C)(C)C)cc2)CC1	A488 fluor inconclusive, Fluorescein autfl 3e-08M
CCOC(=O)C1=C(C)NC(C)=C(C(=O)OC)[C@H]1c1cccc(Cl)c1Cl	Fluorescein autfl inconclusive
CCCCNC(=O)C(C#N)c1nc2ccccc2nc1N1CCN(Cc2ccc3c(c2)OCO3)CC1 (centres undefined)	Fluorescein autfl inconclusive
O=C1O[C@H](CN2CCOCC2)CN1/N=C\c1ccc([N+](=O)[O-])o1	Fluorescein autfl inconclusive
Cc1ccc(Cn2c(=N)c(C(=O)NCc3ccco3)cc3c(=O)n4ccccc4nc32)cc1	Fluorescein autfl inconclusive
CN(C)c1ccc(/C=C/c2cc[n+]([O-])cc2)cc1	A488 fluor 1.51e-08M, TexasRed autofl inconclusive, Fluorescein autfl 2.85e-07M
CN1CCN(c2ncc3nc(-c4ccc(Cl)cc4)c(=O)n(Cc4cccs4)c3n2)CC1	none
COc1cccc(C2=CC(c3ccc(C)cc3)n3ncnc3N2)c1 (centres undefined)	TexasRed autofl inconclusive, Fluorescein autfl 1e-08M
O=C(c1ccccc1)c1ccc2n1CC[C@H]2C(=O)O	Fluorescein autfl inconclusive
O=C1OCCN1/N=C\c1ccc([N+](=O)[O-])o1	TexasRed autofl inconclusive, Fluorescein autfl 3.1e-08M
O=c1c(-c2cccs2)nc2cncnc2n1-c1ccccc1	Fluorescein autfl inconclusive
COc1ccc2nc(N3CCC(C)CC3)c(C#N)cc2c1	Fluorescein autfl inconclusive
CCN(CC)c1ccc(C=N/C(C#N)=C(\N)C#N)cc1	A488 fluor 2.6e-08M, TexasRed autofl inconclusive, Fluorescein autfl 5e-07M, Rhodamine autofl inconclusive
Cc1oc(C)c2c(=O)ccc3c(c12)OC(N)=C(C#N)C3c1ccccc1 (centres undefined)	Fluorescein autfl 1.1e-08M
Cc1cc(-c2nnc(-c3cc4ccccc4oc3=O)o2)c(C)n1-c1ccccc1	none
N=C(N)SCc1cccc(-c2nc3ccccc3c(=O)o2)c1	none
O=C1C2CC=C(Cl)CC2C(=O)N1CCc1ccccc1 (centres undefined)	Fluorescein autfl 2e-08M
COc1cccc(-c2cn3nc(C)c(C)nc3n2)c1	none
CC1(C)Cc2c(C#N)c(N)sc(=S)c2CS1	Fluorescein autfl 1.1e-08M
COc1ccc2nc(N3CCC(O)CC3)c(C#N)cc2c1	Fluorescein autfl 2.31e-08M
